The campaign covered roughly 5,500 compounds. About 2,000 (36%) were called active. Roughly 18% stayed inconclusive and do not appear here. The list shows a part of the results. Unmarked numbers belong to inactive results. Rule as the data show it: active = normalized growth mostly below about 0.91 (no sharp cut-off); inconclusive = no clear call, values can overlap the other calls; inactive = mostly above about 0.92.
Experiment: chemical genetic growth profiling, strain panel (AID 1159580);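 also: tested at 20 µM; growth read once vehicle control cultures reached saturation at 30 °C; 1 = growth at the plate median or of vehicle wells; lower values mean less growth of the strain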
Conditions: S. cerevisiae deletion strains, growth OD
[1] = locus YAL013W, strain DEP1, stronger effect = lower value
[2] = locus YAL040C, strain CLN3, stronger effect = lower value
[3] = locus YCL061C, strain MRC1 (second series), stronger effect = lower value
[4] = locus YDR363W, strain ESC2, stronger effect = lower value
[5] = locus YER002W, strain NOP16, stronger effect = lower value
[6] = locus YMR263W, strain SAP30, stronger effect = lower value
[7] = locus YMR307W, strain GAS1, stronger effect = lower value
[8] = locus YNL128W, strain TEP1, stronger effect = lower value
[9] = locus YNL153C, strain GIM3, stronger effect = lower value
[10] = locus YNL175C, strain NOP13, stronger effect = lower value
[11] = locus YNL197C, strain WHI3, stronger effect = lower value
[12] = locus YNL224C, strain SQS1, stronger effect = lower value
[13] = locus YNL322C, strain KRE1, stronger effect = lower value
[14] = locus YOR083W, strain WHI5 (second series), stronger effect = lower value
[15] = locus YPL241C, strain CIN2, stronger effect = lower value
[16] = locus YDR150W, strain NUM1, stronger effect = lower value
[17] = locus YGR078C, strain PAC10, stronger effect = lower value
[18] = locus YPL055C, strain LGE1, stronger effect = lower value
[19] = locus YGR229C, strain SMI1, stronger effect = lower value

Compound	normalized growth [1]	normalized growth [2]	normalized growth [3]	normalized growth [4]	normalized growth [5]	normalized growth [6]	normalized growth [7]	normalized growth [8]	normalized growth [9]	normalized growth [10]	normalized growth [11]	normalized growth [12]	normalized growth [13]	normalized growth [14]	normalized growth [15]	normalized growth [16]	normalized growth [17]	normalized growth (locus YJR075W, strain HOC1, stronger effect = lower value)	normalized growth [18]	normalized growth [19]
CN1CCc2cc(O)c(O)cc2C(c2ccccc2)C1 (stereo not given)	1.02	1	0.997	1.02	1	1	0.998	1	1.01	1.01	1.01	1	1	1.01	1					
Oc1cc2c(c(Cl)c1O)CCNCC2c1ccccc1 (stereo not given)		0.985	0.985	0.977	0.978	1.01	0.988		0.967	1.02	1.01	1.04	0.981	1.01	0.981	0.925 (active)	0.995	0.875 (active)	0.57 (active)	
CN1CCc2cc(Cl)c(O)cc2[C@@H](c2ccccc2)C1		1.01	1	1.01	1.04		0.993		1.02	1.01	0.995	1.01		1.03					0.995	1.03
Oc1ccc(C2CNCCc3c2cc(O)c(O)c3Cl)cc1 (stereo not given)		0.987	0.986	1.03	0.997	0.994	1.02	0.984	0.935	1	0.977	1.06	1.02	0.965	0.981				0.989	
C=CCN1CCc2c(cc(O)c(O)c2Cl)C(c2ccccc2)C1 (stereo not given)	0.917	0.992	0.934 (active)	0.891	0.996	0.995	0.993		0.911	0.981	0.904	1.04	0.754 (active)	0.958		0.907 (active)				
C=CCN1CCc2cc(O)c(O)cc2C(c2ccccc2)C1 (stereo not given)	0.95	1.06	0.979	0.994	1.02	1	1	1.02	1.01	1.02	1.02	1	0.966	1.02			1.01			0.917
Cc1cccc(C2CN(C)CCc3c2cc(O)c(O)c3Cl)c1 (stereo not given)		1.01	0.988	1	1.01		1.01			1.01	1.01	1.01	0.973	1.01	0.996					
